# Data as given in PubChem BioAssay (Tox21).
# “And” between values parts separate entries of the source, which are not always exact repeats. Identical values can stand only once. Unmarked numbers belong to inactive results. Records with an inconclusive call do not appear. A call without a number means that no potency is given here. The source made the active and inactive calls. Unless noted, calls come from the whole dose curve; as a rule, active = well fitted curve in the direction sought with a large enough effect in the repeat runs; inconclusive = weak or mixed curves; inactive = no such curve, though single readings can be large; an effect the other way counts as inactive or inconclusive.
# How the values were obtained:
# [1] = qHTS assay to identify small molecule antagonists of the glucocorticoid receptor (GR) signaling pathway - cell viability counter screen (AID 720693); note: nearly all actives have a fitted effect of over 55% in size
# [2] = qHTS assay for identifying genotoxic compounds that show differential cytotoxicity against isogenic chicken DT40 cell lines with known DNA damage response pathways - Rev3 mutant cell line (AID 743014); note: nearly all actives have a fitted effect of over 55% in size; note: potency is the fitted concentration of half-maximal effect
# [3] = qHTS assay for identifying genotoxic compounds that show differential cytotoxicity against isogenic chicken DT40 cell lines with known DNA damage response pathways - Rad54/Ku70 mutant cell line (AID 743015); note: nearly all actives have a fitted effect of over 60% in size; note: potency is the fitted concentration of half-maximal effect
# [4] = qHTS assay to identify small molecule antagonists of the androgen receptor (AR) signaling pathway - cell viability counter screen (AID 743033; note: nearly all actives have a fitted effect of over 45% in size; note: potency is the fitted concentration of half-maximal effect)
# [5] = qHTS assay to identify small molecule antagonists of the androgen receptor (AR) signaling pathway using the MDA cell line - cell viability counter screen (AID 743041; note: nearly all actives have a fitted effect of over 45% in size; note: potency is the fitted concentration of half-maximal effect)
# Procedure, shortened: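 In this qHTS counter assay, fluorescence intensity after CellTiter-Fluor addition indicated viability of MDA-kb2 AR-luc cells given compounds and R1881 for 16 h at 37C.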
# [6] = target: Androgen receptor (Homo sapiens) (UniProt P10275); assay: qHTS assay to identify small molecule antagonists of the androgen receptor (AR) signaling pathway (AID 743035; active = well fitted inhibition curve with a large enough effect in the signal ratio in the repeat runs, not every such curve was filed as active; the % refers to the signal ratio; note: potency is the fitted concentration of half-maximal effect)
# Androgen receptor (Homo sapiens), sequence (P10275 whole entry, looked up): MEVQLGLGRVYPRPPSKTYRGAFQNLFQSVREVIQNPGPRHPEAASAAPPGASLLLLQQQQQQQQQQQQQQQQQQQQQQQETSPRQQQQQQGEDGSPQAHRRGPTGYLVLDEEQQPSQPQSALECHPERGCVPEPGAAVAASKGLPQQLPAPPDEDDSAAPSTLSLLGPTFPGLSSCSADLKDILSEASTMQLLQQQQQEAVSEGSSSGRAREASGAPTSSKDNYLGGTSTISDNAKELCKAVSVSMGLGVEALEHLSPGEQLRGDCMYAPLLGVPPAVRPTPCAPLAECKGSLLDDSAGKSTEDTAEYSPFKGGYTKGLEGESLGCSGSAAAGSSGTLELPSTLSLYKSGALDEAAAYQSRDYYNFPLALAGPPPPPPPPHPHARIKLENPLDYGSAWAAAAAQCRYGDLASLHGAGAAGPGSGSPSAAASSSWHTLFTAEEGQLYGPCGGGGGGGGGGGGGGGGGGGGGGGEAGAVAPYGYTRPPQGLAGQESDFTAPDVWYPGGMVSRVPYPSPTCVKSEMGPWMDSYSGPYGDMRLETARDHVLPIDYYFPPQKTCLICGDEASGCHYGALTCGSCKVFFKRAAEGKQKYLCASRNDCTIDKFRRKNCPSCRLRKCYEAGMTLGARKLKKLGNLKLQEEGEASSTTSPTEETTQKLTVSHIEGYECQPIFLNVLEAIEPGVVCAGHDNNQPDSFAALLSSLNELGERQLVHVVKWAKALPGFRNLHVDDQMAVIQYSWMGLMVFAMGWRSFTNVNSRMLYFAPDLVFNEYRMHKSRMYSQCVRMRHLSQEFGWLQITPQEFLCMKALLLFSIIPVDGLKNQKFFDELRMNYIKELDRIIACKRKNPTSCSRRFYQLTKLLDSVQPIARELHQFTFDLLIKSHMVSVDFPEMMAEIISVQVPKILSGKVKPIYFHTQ
# Procedure, shortened: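 R1881 agonist challenge of a HEK293 UAS-beta-lactamase AR reporter line in the presence of compound (16 h, 37C); signal taken as FRET fluorescence after 2 h with LiveBLAzer B/G substrate at room temperature.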
# [7] = target: Androgen receptor (Homo sapiens) (UniProt P10275); assay: qHTS assay to identify small molecule agonists of the androgen receptor (AR) signaling pathway using the MDA cell line (AID 743040; note: nearly all actives have a fitted effect of over 20% in size)
# Procedure, shortened: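 Cell-based luciferase reporter: MDA-kb2, MMTV promoter (AR + GR response elements). 16 h compound exposure at 37C; ONE-Glo, 30 min RT, luminescence.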
# [8] = target: Androgen receptor (Homo sapiens) (UniProt P10275); assay: qHTS assay to identify small molecule agonists of the androgen receptor (AR) signaling pathway (AID 743036; active = well fitted activation curve with a large enough effect in the signal ratio in the repeat runs, with a control signal flat, not every such curve was filed as active; the % refers to the signal ratio)
# Procedure, shortened: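 AR-bla HEK293 cells, 2,000/well; 4 h preincubation 37C/5% CO2; compound (DMSO) 16 h at 37C; LiveBLAzer B/G FRET substrate 2 h RT; fluorescence intensity read-out.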
# [9] = target: Androgen receptor (Homo sapiens) (UniProt P10275); assay: qHTS assay to identify small molecule antagonists of the androgen receptor (AR) signaling pathway using the MDA cell line (AID 743042; note: nearly all actives have a fitted effect of over 55% in size; note: potency is the fitted concentration of half-maximal effect)
# Procedure, shortened: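 MDA-kb2 cells (human breast carcinoma, stably carrying an MMTV-luciferase reporter responsive to AR and GR) were plated at 3,000 cells/well and preincubated 5 hr at 37C, then given compound plus R1881 agonist for 16 h. ONE-Glo luminescence was read.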
compound,measurement,setting,value
CCC(C)O (configuration not stated),Potency,[1],inactive
same,Potency,[2],inactive
same,Potency,[3],inactive
same,Potency,[4],inactive
same,Potency,[5],inactive
CC(=O)[O][Al],Potency,[1],inactive
same,Potency,[2],inactive
same,Potency,[3],inactive
same,Potency,[4],inactive
same,Potency,[5],inactive
COc1ccc(S(=O)(=O)N2C(=O)[C@@](c3ccccc3OC)(N3C[C@H](O)C[C@H]3C(=O)N(C)C)c3cc(Cl)ccc32)c(OC)c1,Potency,[1],inactive
same,Potency,[2],61.1 µM (active)
same,Potency,[6],17.4 µM (active)
same,Potency,[7],inactive
same,Potency,[5],inactive
O=C(O)CNCC(=O)O,"viability change, negative = cytotoxic",[1],-8.93% [at 7.04 µM]
same,"activity, negative = cytotoxicity",[2],-2.98% [at 8.53 µM]
same,"activity change, negative = cytotoxicity",[4],1.48% [at 7.04 µM]
same,"activity change, negative = inhibition",[6],0.788% [at 7.04 µM]
same,activation,[8],-0.671% [at 6.9 µM]
same,activity change,[7],"1.91% [at 8.47 µM, hits give high values]"
same,"viability change, negative = cytotoxic",[5],-11.9% [at 8.47 µM]
same,"activity change, negative = inhibition",[9],1.72% [at 8.47 µM]
CCOc1ccc(O)cc1,Potency,[1],inactive
same,Potency,[2],54.5 µM (active)
same,Potency,[4],inactive
same,Potency,[5],inactive
CC[N+]1(CC)CCC(=C(c2ccccc2)c2ccccc2)C1C (configuration not stated),Potency,[1],inactive
same,Potency,[2],16.8 µM (active)
same,Potency,[4],inactive
CCN(CC)CCOC(=O)C(c1ccccc1)C1CCCCC1 (configuration not stated),Potency,[1],inactive
same,Potency,[2],10.6 µM (active)
same,Potency,[3],23.7 µM (active)
same,Potency,[4],inactive
same,Potency,[5],inactive
COc1ccc(-c2nc3ccc(C4=NNC(=O)CC4C)cc3[nH]2)cc1 (configuration not stated),Potency,[1],inactive
same,Potency,[2],11.9 µM (active)
same,Potency,[3],18.8 µM (active)
same,Potency,[6],19 µM (active)
same,Potency,[7],inactive
same,Potency,[5],inactive
same,Potency,[9],inactive
CC(C)CC(=O)C1C(=O)c2ccccc2C1=O,Potency,[1],inactive
same,Potency,[2],inactive
same,Potency,[3],inactive
same,Potency,[6],49 µM (active)
same,Potency,[8],inactive
same,Potency,[7],inactive
same,Potency,[5],inactive
same,Potency,[9],inactive
OCCNCc1ccccc1,Potency,[1],inactive
same,Potency,[2],inactive
same,Potency,[3],inactive
same,Potency,[4],inactive
same,Potency,[6],inactive
same,Potency,[8],inactive
same,Potency,[7],inactive
same,Potency,[5],inactive
same,Potency,[9],inactive
O=C(O)c1ccco1,Potency,[1],inactive
same,Potency,[2],inactive
same,Potency,[3],inactive
same,Potency,[4],inactive
same,Potency,[5],inactive
OCCN1CCN(CCCN2c3ccccc3C=Cc3ccccc32)CC1,Potency,[1],inactive
same,Potency,[2],1.68 µM (active) and 15 µM (active)
same,Potency,[3],8.41 µM (active) and 26.6 µM (active)
same,Potency,[4],inactive
same,Potency,[5],inactive
O=C1OC(=O)C2C3C=CC(C3)C12 (configuration not stated),Potency,[1],inactive
same,Potency,[2],inactive
same,Potency,[3],inactive
same,Potency,[4],inactive
same,Potency,[5],inactive
O=[N+]([O-])c1cccc(S(=O)(=O)O)c1,Potency,[1],inactive
same,Potency,[2],inactive
same,Potency,[4],inactive
same,Potency,[5],inactive
O=CC1CC=CCC1 (configuration not stated),Potency,[1],inactive
same,Potency,[2],inactive
same,Potency,[3],inactive
same,Potency,[4],inactive
same,Potency,[6],inactive
same,Potency,[8],inactive
same,Potency,[7],inactive
same,Potency,[5],inactive
same,Potency,[9],inactive
CNCCCCOc1ccccc1Cc1ccccc1,Potency,[1],inactive
same,Potency,[2],3.35 µM (active)
same,Potency,[3],5.31 µM (active)
same,Potency,[4],inactive
same,Potency,[5],inactive
Cc1cccc(C)c1OCC(=O)N[C@@H](Cc1ccccc1)[C@@H](O)C[C@H](Cc1ccccc1)NC(=O)[C@H](C(C)C)N1CCCNC1=O,Potency,[1],inactive
same,Potency,[2],16.8 µM (active)
same,Potency,[3],11.9 µM (active)
same,Potency,[7],inactive
C[C@@H]1C[C@H]2O[C@@]3(O[C@@H]2C(C)(C)O)[C@H](O)[C@@]2(C)[C@@H]4CC[C@H]5C(C)(C)[C@@H](O[C@@H]6OC[C@@H](O)[C@H](O)[C@H]6O)CC[C@@]56C[C@@]46CC[C@]2(C)[C@@H]13,Potency,[1],inactive
same,Potency,[2],inactive
same,Potency,[4],inactive
same,Potency,[8],inactive
same,Potency,[7],inactive
same,Potency,[5],inactive
same,Potency,[9],inactive
CN(C)c1ccc(CCO)cc1,Potency,[1],inactive
same,Potency,[2],inactive
same,Potency,[4],inactive
same,Potency,[5],inactive
CCOc1ccc(N=Nc2ccc(/C=C/c3ccc(N=Nc4ccc(OCC)cc4)cc3S(=O)(=O)O)c(S(=O)(=O)O)c2)cc1,Potency,[1],inactive
same,Potency,[2],inactive
same,Potency,[4],inactive
same,Potency,[5],53.6 µM (active)
C=CC(=O)OCCOc1ccccc1,Potency,[1],inactive
same,Potency,[2],61.1 µM (active)
same,Potency,[4],inactive
same,Potency,[5],inactive
CN(Cc1ccc(C(C)(C)C)cc1)Cc1cccc2ccccc12,Potency,[1],inactive
same,Potency,[2],inactive
same,Potency,[3],inactive
same,Potency,[4],inactive
same,Potency,[5],inactive
CC1OC(=O)C(C)OC1=O (configuration not stated),Potency,[1],inactive
same,Potency,[2],inactive
same,Potency,[3],inactive
same,Potency,[4],inactive
same,Potency,[5],inactive
O=C(O)c1nc(Cl)c(Cl)c(Cl)c1Cl,Potency,[1],inactive
same,Potency,[2],inactive
same,Potency,[3],61.1 µM (active)
same,Potency,[4],inactive
same,Potency,[5],inactive
CCCCCCCCCc1ccc(OCCOCCO)cc1,Potency,[1],inactive
same,Potency,[2],3.76 µM (active) and 1.81 µM (active)
same,Potency,[3],3.76 µM (active) and 1.81 µM (active)
same,Potency,[4],13.4 µM (active) and 8.17 µM (active)
same,Potency,[6],5.35 µM (active) and 4.6 µM (active)
same,Potency,[8],inactive
same,Potency,[7],inactive
same,Potency,[5],11.1 µM (active) and 5.11 µM (active)
same,Potency,[9],4.73 µM (active) and 1.44 µM (active)
CC1=CC=C(C(C)C)CC1,Potency,[1],inactive
same,Potency,[2],inactive
same,Potency,[4],inactive
same,Potency,[5],inactive
CCN(CC)CCOC(=O)C(Cc1cccc2ccccc12)CC1CCCO1 (configuration not stated),Potency,[1],inactive
same,Potency,[2],inactive
same,Potency,[3],inactive
same,Potency,[4],inactive
same,Potency,[5],inactive
CC(C)(COC(=O)c1ccccc1)COC(=O)c1ccccc1,Potency,[1],inactive
same,Potency,[2],30.6 µM (active)
same,Potency,[3],48.6 µM (active)
same,Potency,[4],inactive
same,Potency,[5],inactive
COc1cc2nc(N3CCN(C(=O)C4COc5ccccc5O4)CC3)nc(N)c2cc1OC (configuration not stated),Potency,[1],inactive
same,Potency,[2],inactive
same,Potency,[4],inactive
same,Potency,[5],inactive
